In PubChem BioAssay (NCI):
This is part of a sample that, as a whole, favours compounds with a hit. Of some 79,000 tested, about 15% had one in any assay. Values without a mark were called inactive. Calls of active or inactive are those of the source. Rule as the data show it: active = growth inhibition above about 70%; inactive = the rest.

Legend:
[1] = NCI Yeast Anticancer Drug Screen. Data for the rad50 strain (AID 155);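 also: 0% = growth of vehicle-only cultures of the same strain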; settings: S. cerevisiae rad50 strain growth inhibition, stronger effect = higher value
In short: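 Relative growth inhibition (compound vs vehicle) was measured in yeast with a defined repair-gene alteration.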

[2] = NCI Yeast Anticancer Drug Screen. Data for the mec2-1 strain (AID 157); settings: S. cerevisiae mec2-1 strain, stronger effect = higher value
In short: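 Cells of the genetically defined mec2-1 yeast strain are incubated with test compound. Inhibition of growth is calculated against vehicle-treated controls.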

[3] = NCI Yeast Anticancer Drug Screen. Data for the sgs1 mgt1 strain (AID 161);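 also: 0% = growth of cultures given vehicle only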; settings: S. cerevisiae sgs1 mgt1 strain, stronger effect = higher value
In short: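 Test agents were incubated with a DNA-repair-mutant yeast strain. Growth was then read and compared against vehicle-treated controls.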

[4] = NCI Yeast Anticancer Drug Screen. Data for the cln2 rad14 strain (AID 165);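 also: 0% = growth equal to vehicle treated cultures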; settings: S. cerevisiae cln2 rad14 strain, stronger effect = higher value
In short: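 The screen exposed genetically defined yeast (cln2 rad14) to test compounds and scored growth inhibition relative to vehicle-treated controls.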

[5] = NCI Yeast Anticancer Drug Screen. Data for the bub3 strain (AID 167); settings: S. cerevisiae bub3 mutant strain, stronger effect = higher value
In short: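 Screening used yeast with an engineered genetic alteration affecting cell cycle control. Compound-exposed cultures were compared with vehicle cultures, and reduced growth was taken as inhibition.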

[6] = NCI Yeast Anticancer Drug Screen. Data for the mlh1 rad18 strain (AID 175); settings: S. cerevisiae mlh1 rad18 strain growth inhibition, stronger effect = higher value
In short: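 Compound-treated yeast growth, normalised to vehicle controls. Strain bears defined DNA repair mutations.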

[7] = at 5.0 µM (retest, dose inferred, filed as 0.5)
[8] = at 50.0 µM (retest, dose inferred, filed as 5.0)

SMILES	growth inhibition [1, 7]	growth inhibition [1, 8]	growth inhibition ([1]; at 50.0 µM)	growth inhibition [2, 7]	growth inhibition [2, 8]	growth inhibition ([2]; at 50.0 µM)	growth inhibition [3, 7]	growth inhibition [3, 8]	growth inhibition ([3]; at 50.0 µM)	growth inhibition [4, 7]	growth inhibition [4, 8]	growth inhibition ([4]; at 50.0 µM)	growth inhibition [5, 7]	growth inhibition [5, 8]	growth inhibition ([5]; at 50.0 µM)	growth inhibition [6, 7]	growth inhibition [6, 8]	growth inhibition ([6]; at 50.0 µM)
COCCCNC(=O)SC	0%	-2%	-9.65%	2%	-1%	-22.4%	3%	2%	-15.6%	-2%	0%	56.6%	0%	2%	-6.85%	0%	-2%	19.1%
C=CCC(O)C(=O)OC1CC(C)CCC1C(C)(C)c1ccccc1 (stereo not given)	-1%	99% (active)	99% (active)	6%	99% (active)	99.2% (active)	8%	99% (active)	99.5% (active)	-6%	98% (active)	98.8% (active)	8%	98% (active)	99.4% (active)	9%	98% (active)	99.2% (active)
O=[N+]([O-])c1cccc2nc3ccccc3c(NCCO)c12	78% (active)	94% (active)	86.8% (active)	84% (active)	98% (active)	92% (active)	82% (active)	95% (active)	91.5% (active)	89% (active)	96% (active)	92% (active)	28%	94% (active)	87.2% (active)	89% (active)	96% (active)	86.6% (active)
O=C1/C(=C/c2ccccc2)CCCc2ccccc21	-2%	28%	59.8%	7%	62%	49.5%	14%	79% (active)	86% (active)	-10%	14%	19.7%	10%	75% (active)	74.8% (active)	10%	73% (active)	75% (active)
CCCCN(C)C(=S)N/N=C(\C)c1ccccn1	56%	99% (active)	99.5% (active)	73% (active)	100% (active)	99.8% (active)	97% (active)	99% (active)	99.7% (active)	95% (active)	98% (active)	99.5% (active)	92% (active)	99% (active)	99.5% (active)	98% (active)	99% (active)	99.7% (active)
Nc1n[n+](-c2ccccc2)no1	34%	81% (active)	61%	16%	46%	33.4%	24%	60%	56.6%	45%	59%	23%	43%	59%	45.2%	31%	68%	70.6% (active)
CCS(CC)(CC)CC1CCCC2=CCC(P(=O)(c3ccccc3)c3ccccc3)CC21 (stereo not given)	5%	5%	87.2% (active)	18%	18%	78.7% (active)	11%	11%	87.8% (active)	5%	5%	24.2%	-8%	-8%	67.8%	-9%	-9%	71.7% (active)
COC(=O)[C@H]1O[C@H]1c1ccncc1	0%	-5%	18.2%	3%	-2%	1.65%	5%	-2%	18.2%	-1%	-17%	53.8%	3%	-2%	6.2%	0%	-13%	8.2%
CCOC(=O)C(=O)Nc1ccc(Cl)cc1Cl	-12%	-1%	-1.5%	-12%	-5%	-10.3%	-1%	-2%	-2.25%	14%	34%	-1.75%	10%	-10%	10.6%	1%	7%	19.1%
CNC(=N)c1ccc(NC(=N)c2ccc(NC(=O)c3ccc(C(=O)Nc4ccc(C(=N)Nc5ccc(C(=N)NC)cc5)cc4)cc3)cc2)cc1	74% (active)	54%	70.2% (active)	81% (active)	57%	51%	52%	61%	53.8%	47%	42%	11.7%	79% (active)	74% (active)	46.6%	87% (active)	69%	87.5% (active)
CCOC(=O)C(CCc1ccccc1[N+](=O)[O-])C(C)=O (stereo not given)	4%	61%	78.9% (active)	2%	11%	27.6%	-3%	42%	66.8%	-1%	8%	-8.55%	-3%	8%	54%	-20%	45%	69.7%
COc1ccc(NC(=O)CCC(=O)CC(=O)c2ccncc2)cc1	-9%	3%	3.5%	4%	-2%	-8.65%	2%	-9%	-6.25%	-5%	2%	41.2%	-2%	1%	3.25%	-1%	-5%	-14.6%
COc1ccc(OC)c2c(C(=O)O)c(C(C)c3ccccc3)ccc12 (stereo not given)	-1%	70% (active)	85.8% (active)	3%	73% (active)	91.2% (active)	2%	64%	91.2% (active)	1%	74% (active)	96.2% (active)	-6%	65%	81.7% (active)	3%	75% (active)	92.3% (active)
CN(C)c1c([N+](=O)[O-])cc(N2C(=O)C=CC2=O)cc1[N+](=O)[O-]	81% (active)	91% (active)	91.8% (active)	88% (active)	98% (active)	93.2% (active)	23%	100% (active)	93.8% (active)	50%	99% (active)	90.8% (active)	47%	96% (active)	92.3% (active)	80% (active)	96% (active)	90.7% (active)
Cn1c(N)c(NC(=O)CCl)c(=O)n(C)c1=O	21%	20%	16.4%	3%	5%	-5.8%	-13%	-2%	-16.9%	1%	2%	12.8%	8%	7%	-2.45%	7%	0%	16.9%
O=S(=O)(c1ccc(O)cc1)c1ccc(Cl)cc1	-8%	38%	44.3%	-11%	20%	81.3% (active)	-5%	49%	79.5% (active)	4%	35%	49.1%	0%	46%	56.2%	4%	79% (active)	48.2%
Cc1cc(Cl)ccc1OCC(=O)Oc1c(Cl)c(Cl)c(Cl)c(Cl)c1Cl	7%	36%	65.8%	8%	13%	73% (active)	0%	42%	67.6%	-12%	33%	42.8%	-6%	19%	68.9%	7%	50%	76% (active)
NNc1c(Cl)c(F)c(Cl)c(F)c1Cl	13%	17%	21.6%	5%	17%	36.5%	4%	26%	47.5%	13%	24%	34.2%	3%	24%	54.7%	17%	24%	66.7%
CCN(CC)CCOc1ccc(/C(C#N)=C/c2ccc(C(F)(F)F)cc2)cc1	36%	96% (active)	75.5% (active)	34%	99% (active)	48.6%	65%	98% (active)	90.5% (active)	48%	90% (active)	69.3%	54%	98% (active)	54.1%	38%	99% (active)	90.8% (active)
O=C(O)c1ccc(/C=C2\COc3ccccc3C2=O)cc1	5%	85% (active)	62.6%	14%	92% (active)	67%	13%	96% (active)	83.1% (active)	5%	80% (active)	52.8%	24%	94% (active)	68.2%	4%	91% (active)	84.5% (active)
